Source: PubChem BioAssay (NCI)
About 83,000 compounds went through this panel and 20% of them were active in at least one assay; those are over-represented in the sample as a whole.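 Treatment: one concentration, 48 hours, 96-well format. Scoring: percent growth, with anything below 10 considered active.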 Values without a mark were called inactive. Activity calls are given as the source filed them.

Key:
Assay in all cases: NCI-60 one-dose screen, 48 h (100 = growth as untreated, 0 = no growth, -100 = all killed)
Conditions in all cases: 10 µM unless noted
HT29 colon = tested on: HT29 colon
SNB-75 CNS = tested on: SNB-75 CNS
SNB-19 CNS = tested on: SNB-19 CNS
U251 CNS = tested on: U251 CNS
PC-3 prostate = tested on: PC-3 prostate
SK-MEL-5 melanoma = tested on: SK-MEL-5 melanoma
UACC-62 melanoma = tested on: UACC-62 melanoma
LOX IMVI melanoma = tested on: LOX IMVI melanoma
SK-MEL-28 melanoma = tested on: SK-MEL-28 melanoma

Row | Compound | growth (HT29 colon) | growth (SNB-75 CNS) | growth (SNB-19 CNS) | growth (U251 CNS) | growth (PC-3 prostate) | growth (SK-MEL-5 melanoma) | growth (UACC-62 melanoma) | growth (LOX IMVI melanoma) | growth (SK-MEL-28 melanoma)
1 | OCCNCCCOc1ccc2ncnc(Nc3ccc(Oc4cccc(C(F)(F)F)c4)c(Cl)c3)c2c1 | -13.3% (active) | 62.4% | 44.9% | 3.99% (active) | 30.5% | 48.9% | 88.3% | -98.9% (active) | 73.1%
2 | COc1ccc(-c2nc3c(c(-c4ccccc4)nn3-c3ccccc3)c(-c3ccc(N4CCN(C)CC4)cc3)c2C#N)cc1 | 80.5% | 106% | 95.2% | 77.4% | 94.3% | 97.8% | 100% | 69.2% | 97.5%
3 | N#Cc1c(-c2cccs2)cc(-c2cccnc2)[nH]c1=O | 111% | 102% | 98.1% | 96.9% | 101% | 102% | 95.5% | 97.5% | 104%
4 | CN[C@]12CC3(C=CC(=O)C=C3)O[C@@]1(Cc1ccc(OC)cc1)N(C)C(=O)N2 | 7.83% (active) | 37.8% | 64.4% | 10.9% | 27.6% | 43% | -43% (active) | -50% (active) | 18.1%
5 | COc1ccc(-c2cn(-c3cc(OC)c(OC)c(OC)c3)c(=O)n2C(C)=O)cc1 | 85.4% | 88.3% | 92.9% | 97.6% | 105% | 94% | 84.2% | 95.5% | 103%
6 | C#CCOc1ccc2ncnc(Nc3ccc(NC(=O)CCl)cc3)c2c1 | -60% (active) | 42% | -22.2% (active) | -83.7% (active) | 6.66% (active) | -90.6% (active) | -10.1% (active) | -80.1% (active) | 36.2%
7 | O=C(/C=C(/C=C/c1cccc2[nH]ccc12)OB(F)F)/C=C/c1cccc2[nH]ccc12 | -52.8% (active) | -40.4% (active) | -7.8% (active) | -87% (active) | -42.5% (active) | -78.3% (active) | -51.8% (active) | -81.1% (active) | -14.3% (active)
8 | O=C1c2cccc3cccc(c23)C(=O)N1N1C(=O)c2cccc3c(N4CCOCC4)ccc(c23)C1=O | 107% | 58.5% | 87.8% | 90.7% | 91.2% | 101% | 90.5% | 90.2% | 102%
9 | c1cc2[nH]ncc2cc1-c1nc2ccc3[nH]ncc3c2c2c1CCCC2 | 4.84% (active) | -3.31% (active) | 24.3% | 15.7% | 23.1% | -56.1% (active) | 1.74% (active) | 16.2% | -0.43% (active)
10 | CCN1CC(=O)N(/N=C2\C(=O)Nc3ccccc32)C1=S | 102% | 80.3% | 91.9% | 99.2% | 92% | 79.4% | 76.4% | 86.5% | 111%
11 | CC(C)N1CN2C(=S)NC3C2N(C1)C(=S)N3C (stereo not given) | 92.4% | 85.5% | 100% | 101% | 98% | 97.9% | 96.6% | 98.9% | 114%
12 | CCOC(=O)c1cc2c(=O)oc3ccccc3c2oc1=O | 96% | 82.1% | 105% | 91.6% | 69.3% | 106% | 95.8% | 91.5% | 116%
13 | Fc1cccc(CNc2c3ccccc3nc3ccccc23)c1F | 29.1% | 78.8% | 58.5% | 65.6% | 57.1% | 83% | 75.7% | 39.2% | 96.9%
14 | Cn1c(O)c(C=NCCN=Cc2c(O)n(C)c(=O)n(C)c2=O)c(=O)n(C)c1=O | 97.1% | 88.3% | 97.6% | 102% | 90.4% | 98.7% | 84.1% | 93.2% | 109%
15 | CCOC(=O)CSc1ncnc2c1c(-c1ccccc1)c(-c1ccccc1)n2-c1ccc(C)cc1 | 63.9% | 87.8% | 63.4% | 49.1% |  | 44.9% | 57.1% | 78.4% | 87.6%
16 | COc1cc(OC)cc(C2=C3CC[C@@H]4[C@H](CC[C@]5(C)C(=O)CC[C@@H]45)C3=CC3C(O)c4cccnc4N4C(=O)COC234)c1 (stereo not given in full) | 104% | 72.9% | 92% | 93.8% | 94.7% | 98.1% | 94.1% | 95.9% | 115%
17 | COc1ccc(N2CCC(=O)NC2=S)cc1 | 105% | 96.6% | 105% | 103% | 107% | 99.2% | 99.2% |  | 111%
18 | Cc1nc2sc(C(=O)Nc3cccc(Cl)c3C)c(N)c2cc1C(=O)c1ccccc1 | 3.07% (active) | 7.46% (active) | 12.7% | 15.6% | 6.12% (active) | 9.08% (active) | 17% | 35.8% | 42.7%
